Results reported in PubChem BioAssay (NCI).
Several values for one entry are separate records, joined by “and”; a condition that tells them apart may be missing. Equal entries are not always repeated. This is part of a sample that, as a whole, favours compounds with a hit. Of some 83,000 tested, about 20% had one in any assay.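 Activity criterion: percent growth below 10, measured after cells in 96-well plates were exposed to a single compound concentration for 48 hours.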 Values without a mark were called inactive.

The compounds below were run on OVCAR-8 ovarian (assay: NCI-60 one-dose screen, 48 h (100 = growth as untreated, 0 = no growth, -100 = all killed)). Settings: 10 µM.
Protocol: Growth inhibition of the OVCAR-8 human tumor cell line is measured as a screen for anti-cancer activity. Cells are grown in 96 well plates and exposed to the test compound for 48 hours. Compounds are tested at a single concentration, which is 10^-5 M for most compounds. The reported endpoint is percent growth (GI% or GIPRCNT), where numbers from 0 - 100% represent growth inhibition, and numbers from -100% - 0 represent cell death. For example, a value of 40 represents 60% growth inhibition. A value of 0 means no net growth occurred over the course of the experiment. A value of -40 indicates 40% of cells at the beginning of the experiment died by the end of the experiment. A value of -100 means all cells are dead at the end of the experiment.
NCI-60 Human Tumor Cell Lines Screen was performed using the standard one-dose NCI protocol, which is described in more detail at https://dtp.cancer.gov/discovery_development/nci-60/default.htm.
Compounds with GIPRCNT values below 10 were considered active. Activity score was based on GIPRCNT using the following formula: […]
Score is 0 for GIPRCNT values of 100 or above, 50 for GIPRCNT values of 0, and 100 for GIPRCNT values of -100.
With `S=c1nc[nH]c2nc[nH]c12` the growth was 26.6%.

Same assay, conditions: 10 µM unless noted
`Cc1cccc(Cl)c1N` was tested, and the growth was 96.1%.
Work on `O=C(O)COc1ccccc1F` yielded a growth of 116%.
`CCOC(=O)c1ccc(N2C(=O)C(Cl)(c3ccccc3)C2c2ccco2)cc1` (stereo not given) was tested, and the growth was 90.2%.
`COC(=O)CCOc1ccccc1` was tested, and the growth was 91.1%.
With `Cc1cc(Cl)nc(Nc2ccccc2)n1` the growth was 102%.
Work on `CC1CC(O)CC(C)(C)C1.CC1CC(O)CC(C)(C)C1.CC1CC(O)CC(C)(C)C1.CC1CC(O)CC(C)(C)C1.[Ti]` (stereo not given) yielded a growth of 106%.
`CCn1c2ccc(N(C)C)cc2c2cc(N(C)C)ccc21` was tested, and the growth was 97.3%.
With `O=C1Cc2ccccc2C(=O)N1` the growth was 56.2%.
For `OC(CC(c1ccccc1)c1cccc2ccccc12)(c1ccccc1)c1ccccc1` (stereo not given), the growth was 72.8% and 87.1%.
`CN(C)c1ccc(C(=N)c2ccc(N(C)C)cc2)cc1` was tested, and the growth was 31.5% and 31.2%.
For `Nc1ccccc1SC(CC(=O)c1ccccc1)c1cccc([N+](=O)[O-])c1` (stereo not given), the growth was 87.9% and 92.8%.
For `CCCCCCCCCCCCCCCCC(=O)O`, the growth was 103%.
`COc1cc2c(cc1O)C(=O)CCCC2` showed a growth of 117%.
In the case of `COc1ccc2oc3cc(NCCN(C)C)ccc3c(=O)c2c1`, the growth is reported as 88% and 63.4%.
For `O=C(N=C1C(=O)C2(CCCCC2)C2(N=C(c3ccccc3)OC2=O)C12CCCCC2)c1ccccc1` (stereo not given), the growth was 75.4%.
With `Nc1c(S(=O)(=O)O)cc(Br)c2c1C(=O)c1ccccc1C2=O` the growth was 106% and 92.1%.
`CN(C=O)c1ccccc1` was tested, and the growth was 96.6%.
In the case of `C/C(=C\c1ccccc1)C(O)C(=O)c1nc2ccc([N+](=O)[O-])cc2[nH]c1=O` (stereo not given), the growth is reported as 96.6%.
For `CCOC(=O)C1=CC(=O)CC(C)(C)O1`, the growth was 114% and 106%.
Compound `COc1ccc(S(=O)(=O)c2ccc(F)cc2)cc1` has a growth of 97.3%.
`CCCCOC1NC(=O)NC(=O)C1(F)C(=O)OCC` (stereo not given) was tested, and the growth was 89.6% and 66.6%.
For `CC(=O)C[n+]1ccccc1Sc1ccc(Cl)cc1`, the growth was 92.8%.
In the case of `O=[N+]([O-])c1ccc(NC2CCCCC2)nc1`, the growth is reported as 118% and 101%.
`O=C(O)/C=C/C=C/c1ccccc1` was tested, and the growth was 102% and 109%.
For `O=c1[nH]c(=O)n(C2OC(CO)C(O)C2O)cc1I` (stereo not given), the growth was 98.9% and 95.7%.
With `NCCCCCC(=O)O` the growth was 103% [middle of 4 runs].
Work on `O=P(O)(O)OC1C(OP(=O)(O)O)C(OP(=O)(O)O)C(OP(=O)(O)O)C(OP(=O)(O)O)C1OP(=O)(O)O.[Cu+2]` (stereo not given) yielded a growth of 76.8%.
For `CSc1nc(N)c(N)c(N)n1`, the growth was 103%.
With `CC1OS(=O)OC1C` (stereo not given) the growth was 101% and 97.9%.
`O=C(Nc1ccccc1)OCC(CN1CCCCC1)OC(=O)Nc1ccccc1` (stereo not given) was tested, and the growth was 92.8% and 95.1%.
With `CCCCCc1cc[n+](CC(=O)c2ccccc2)cc1` the growth was 97.2% and 99.3%.
`NCCSSC/C=C\CSSCCN` gave a growth of 97%.
In the case of `Cc1ccc(N)cc1S(=O)(=O)O`, the growth is reported as 108% and 100%.
In the case of `N=C(N=C(N)N)N1CCOCC1`, the growth is reported as 105% and 106%.
In the case of `CS(=O)(=O)OCC1NC(=O)C(COS(C)(=O)=O)NC1=O` (stereo not given), the growth is reported as 87.5% and 107%.
For `CCC(C)NC(=O)c1ccccc1C` (stereo not given), the growth was 102%.
`O=C(O)C(Cc1ccc(OS(=O)(=O)Cc2ccccc2)cc1)NS(=O)(=O)Cc1ccccc1` (stereo not given) gave a growth of 105%.
`O=C(NC(=O)c1ccc(F)c(Cl)c1)NC1CC1` was tested, and the growth was 98.8% and 103%.

Same assay, conditions: 50 µM
For `S=c1nc[nH]c2nc[nH]c12`, the growth was 24%.
